Measured values published in PubChem BioAssay.
Calls of active or inactive are those of the source.

Columns and labels:
[1] = system: Wnt5a (protein binding on small-molecule microarray); experiment: small molecules binding Wnt5a protein – biophysical, small-molecule microarray, 635/667 nm fluorescence, primary screen (AID 1142); conditions: 635 nm fluorescence, higher = more signal;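 further: fluorescence read at 667 nm with signal to noise per printed feature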
[2] = ATP-based viability of Huh7 replicon cells – cell-based, CellTiter-Glo luminescence, basal, 48 h, cytotoxicity control for HCV replication inhibitor project, primary screen (AID 1143); conditions: higher = more signal, called active from +8 up or from −8 down;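 further: Huh7 hepatoma cells carrying a hepatitis C replication reporter with no stimulus; test concentration not given here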
[3] = basal CRE-LacZ reporter activity in PC12 – cell-based, unstimulated, primary screen (AID 1145); conditions: no forskolin, luminescence, 4.5 h, higher = more signal, called active from +8 up or from −8 down
[4] = forskolin-driven CRE-LacZ activity in PC12 – cell-based, CRE-LacZ reporter, forskolin-stimulated, primary screen (AID 1146); conditions: luminescence, 4.5 h, higher = more signal, called active from +8 up or from −8 down;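 further: PC12 cells with 6xCRE LacZ reporter stimulated by forskolin 10 µM; beta-galactosidase reporter signal reflecting CREB driven transcription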
[5] = target: Streptavidin (Streptomyces avidinii) (UniProt P22629); experiment: compounds binding control protein streptavidin – biophysical, small-molecule microarray, 635/667 nm fluorescence, artefact control for SMM compound annotation, primary screen (AID 1147); conditions: higher = more signal;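 further: signal reflects streptavidin binding to arrayed compounds as a control protein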
[6] = probe aInhba binding on compound microarray – biochemical, small-molecule microarray, 635/667 nm fluorescence, primary screen (AID 1148); conditions: higher = more signal;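 further: score merges 667nm spot fluorescence with signal-to-noise for antibody binding to printed compounds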
Torsin-1A (Homo sapiens) [7] = target: Torsin-1A (Homo sapiens) (UniProt O14656); experiment: TOR1A wild-type binding on microarray – cell lysate, small-molecule microarray, lysate, 635/667 nm, primary screen (AID 1149); conditions: COS7 hTOR1A-WT lysate, 635 nm fluorescence, higher = more signal
Torsin-1A (Homo sapiens) [8] = target: Torsin-1A (Homo sapiens) (UniProt O14656); experiment: torsin A mutant lysate binding on microarrays – cell lysate, small-molecule microarray, COS7 lysate, 635/667 nm fluorescence, primary screen (AID 1150); conditions: COS7 hTOR1A mutant lysate, 635 nm fluorescence, higher = more signal;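 further: score pools 667 nm emission and signal to noise measuring lysate protein binding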
[9] = system: Sonic hedgehog protein (Shh); experiment: Sonic hedgehog microarray binding compounds – biochemical, small-molecule microarray, 635/667 nm fluorescence, primary screen (AID 1151); conditions: 635 nm fluorescence, higher = more signal;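 further: Shh protein binding to compounds spotted on small-molecule microarray slides; score combines spot fluorescence intensity with signal-to-noise across triplicate slides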
[10] = optical density shifts of acrAB sulA E. coli – strain DRC41, OD650, 48 h, E. coli filamentation inducer project, primary screen (AID 1152); conditions: higher = more signal, called active from +8 up or from −8 down;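 further: E. coli MC1000 strain DRC41 lacking acrAB efflux pump and sulA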
[11] = probe aLefty1 binding on compound microarray – biochemical, small-molecule microarray, 635/667 nm fluorescence, primary screen (AID 1153); conditions: higher = more signal;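 further: score merges spot fluorescence with signal-to-noise ratio from the scanned slide images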
[12] = plasmodial surface anion channel blockers, osmotic lysis – cell-based, P. falciparum Indochina, OD700, 1 h, primary screen (AID 1154); conditions: P. falciparum Indochina infected RBC osmotic lysis, higher = more signal, called active from +8 up or from −8 down
[13] = plasmodial surface anion channel blockers, osmotic lysis – cell-based, P. falciparum Indochina, OD700, 2 h, primary screen (AID 1155);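 further: lysis reports solute entry through the parasite surface anion channel PSAC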; conditions: P. falciparum Indochina infected erythrocytes, higher = more signal, called active from +8 up or from −8 down
[14] = changes in parasitized red cell lysis, either direction – P. falciparum Indochina, OD700, 3 h, PSAC antagonist project, primary screen (AID 1156); conditions: P. falciparum-infected erythrocytes, osmotic lysis, higher = more signal, called active from +8 up or from −8 down
[15] = plasmodial surface anion channel blockers, osmotic lysis – cell-based, P. falciparum Indochina, OD700, 18 h, primary screen (AID 1157); conditions: P. falciparum Indochina infected erythrocytes, osmotic lysis OD700, 18 h; higher = more signal, called active from +8 up or from −8 down
[16] = S6 kinase pathway phospho-S6 level changes – cell-based, A549, cytoblot, luminescence, serum-stimulated, primary screen (AID 1158); conditions: 5 h, higher = more signal;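 further: serum-stimulated A549 lung adenocarcinoma cells; signal is phosphorylated S6 detected by cytoblot immunostaining with HRP secondary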
[17] = target: NADPH oxidase 2 (Homo sapiens) (UniProt P04839); experiment: compounds shifting NOX2 Amplex Red fluorescence – cell-based, HEK293-NOX2, PMA-stimulated, NOX inhibitor project, primary screen (AID 1159); conditions: 45 min, higher = more signal, called active from +8 up or from −8 down; further: test concentration not given here
[18] = target: NADPH oxidase 4 (Homo sapiens) (UniProt Q9NPH5); experiment: compounds shifting NOX4 Amplex Red fluorescence – cell-based, HEK293-NOX4, tetracycline-induced, NOX inhibitor project, primary screen (AID 1160); conditions: HEK293-NOX4, Amplex Red H2O2 fluorescence, 45 min; higher = more signal, called active from +8 up or from −8 down
[19] = target: NADPH oxidase 5 (Homo sapiens) (UniProt Q96PH1); experiment: compounds shifting NOX5 Amplex Red fluorescence – cell-based, HEK293-NOX5, NOX inhibitor project, primary screen (AID 1161); conditions: HEK293-NOX5, ionomycin, 45 min, higher = more signal
[20] = compound effects on lung adenocarcinoma cell viability – A549, calcein-AM fluorescence, 48 h, basal, profiling panel (AID 1162); conditions: higher = more signal; further: test concentration not given here

NADPH oxidase 4 (Homo sapiens), sequence (Q9NPH5 whole entry, looked up): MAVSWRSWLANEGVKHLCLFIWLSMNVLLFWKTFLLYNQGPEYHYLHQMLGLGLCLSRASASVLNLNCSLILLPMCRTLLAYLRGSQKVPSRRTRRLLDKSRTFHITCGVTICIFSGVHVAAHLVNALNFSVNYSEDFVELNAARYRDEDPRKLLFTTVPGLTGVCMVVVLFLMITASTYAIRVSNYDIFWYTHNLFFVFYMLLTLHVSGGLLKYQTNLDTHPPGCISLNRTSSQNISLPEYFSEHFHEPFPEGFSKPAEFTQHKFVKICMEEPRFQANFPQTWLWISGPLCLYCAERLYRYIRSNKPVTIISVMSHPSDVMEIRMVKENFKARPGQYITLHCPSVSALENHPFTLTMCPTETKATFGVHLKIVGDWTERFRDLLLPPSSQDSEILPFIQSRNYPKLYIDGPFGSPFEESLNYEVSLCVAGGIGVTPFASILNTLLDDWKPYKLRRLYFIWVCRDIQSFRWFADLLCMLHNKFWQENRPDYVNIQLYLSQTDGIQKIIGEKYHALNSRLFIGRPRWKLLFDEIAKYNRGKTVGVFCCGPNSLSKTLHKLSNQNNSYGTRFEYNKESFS
NADPH oxidase 5 (Homo sapiens), sequence (Q96PH1 whole entry, looked up): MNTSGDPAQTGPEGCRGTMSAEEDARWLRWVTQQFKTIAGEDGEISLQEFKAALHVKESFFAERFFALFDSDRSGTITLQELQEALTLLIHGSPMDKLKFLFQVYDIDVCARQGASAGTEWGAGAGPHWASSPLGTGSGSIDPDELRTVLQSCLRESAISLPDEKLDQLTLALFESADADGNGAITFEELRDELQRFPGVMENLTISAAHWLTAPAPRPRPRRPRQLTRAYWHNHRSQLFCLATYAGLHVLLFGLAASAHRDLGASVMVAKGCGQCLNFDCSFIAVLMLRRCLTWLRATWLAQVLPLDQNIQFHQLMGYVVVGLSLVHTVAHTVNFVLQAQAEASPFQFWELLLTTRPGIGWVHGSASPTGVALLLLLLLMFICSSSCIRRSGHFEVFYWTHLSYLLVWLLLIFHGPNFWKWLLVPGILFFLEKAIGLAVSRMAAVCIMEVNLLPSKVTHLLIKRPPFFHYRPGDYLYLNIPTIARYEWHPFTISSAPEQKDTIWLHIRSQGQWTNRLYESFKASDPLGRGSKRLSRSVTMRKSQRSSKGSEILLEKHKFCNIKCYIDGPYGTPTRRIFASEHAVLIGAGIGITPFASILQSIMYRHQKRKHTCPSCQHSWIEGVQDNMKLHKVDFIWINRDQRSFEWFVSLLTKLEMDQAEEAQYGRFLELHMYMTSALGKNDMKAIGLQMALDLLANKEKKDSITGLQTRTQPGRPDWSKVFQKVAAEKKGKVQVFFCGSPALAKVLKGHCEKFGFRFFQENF
Torsin-1A (Homo sapiens), sequence (O14656 whole entry, looked up): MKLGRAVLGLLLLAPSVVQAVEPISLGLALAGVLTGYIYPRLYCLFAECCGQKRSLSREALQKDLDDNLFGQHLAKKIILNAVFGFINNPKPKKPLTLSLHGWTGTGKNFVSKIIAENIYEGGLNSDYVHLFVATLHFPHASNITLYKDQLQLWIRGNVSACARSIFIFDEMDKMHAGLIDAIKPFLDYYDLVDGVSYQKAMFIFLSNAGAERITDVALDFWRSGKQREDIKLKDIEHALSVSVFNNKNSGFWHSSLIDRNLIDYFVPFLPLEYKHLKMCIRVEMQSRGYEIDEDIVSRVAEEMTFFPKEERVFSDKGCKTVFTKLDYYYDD
NADPH oxidase 2 (Homo sapiens), sequence (P04839 whole entry, looked up): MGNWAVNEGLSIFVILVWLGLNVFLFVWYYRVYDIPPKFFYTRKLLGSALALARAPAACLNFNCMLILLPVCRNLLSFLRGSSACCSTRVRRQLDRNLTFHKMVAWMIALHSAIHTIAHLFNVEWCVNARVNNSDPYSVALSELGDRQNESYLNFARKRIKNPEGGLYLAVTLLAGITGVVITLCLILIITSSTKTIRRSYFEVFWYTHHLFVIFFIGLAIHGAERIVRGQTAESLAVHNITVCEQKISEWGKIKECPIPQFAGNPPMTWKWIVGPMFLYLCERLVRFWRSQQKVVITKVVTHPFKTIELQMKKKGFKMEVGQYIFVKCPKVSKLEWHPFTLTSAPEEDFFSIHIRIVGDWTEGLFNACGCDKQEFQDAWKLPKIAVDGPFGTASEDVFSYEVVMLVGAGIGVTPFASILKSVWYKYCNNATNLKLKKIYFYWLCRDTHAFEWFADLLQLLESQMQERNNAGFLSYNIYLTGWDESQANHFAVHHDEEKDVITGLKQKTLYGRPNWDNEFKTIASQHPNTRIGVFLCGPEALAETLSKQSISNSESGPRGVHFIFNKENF
Streptavidin (Streptomyces avidinii), sequence (P22629 whole entry, looked up): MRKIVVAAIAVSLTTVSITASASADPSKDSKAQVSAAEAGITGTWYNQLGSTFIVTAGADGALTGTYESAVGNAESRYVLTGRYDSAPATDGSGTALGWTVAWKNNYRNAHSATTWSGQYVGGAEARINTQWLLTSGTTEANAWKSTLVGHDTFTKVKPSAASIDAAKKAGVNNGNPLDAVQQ

SMILES	composite z-score [1]	z-score [2]	z-score [3]	z-score [4]	composite z-score [5]	composite z-score [6]	composite z-score (Torsin-1A (Homo sapiens) [7])	composite z-score (Torsin-1A (Homo sapiens) [8])	composite z-score [9]	z-score [10]	composite z-score [11]	z-score [12]	z-score [13]	z-score [14]	z-score [15]	z-score [16]	z-score [17]	z-score [18]	z-score [19]	z-score [20]
O=C(NO)[C@]1(Cc2ccccc2)N=C(c2ccc(OCCCO)cc2)O[C@@H]1c1ccccc1	-0.229	-1.7 (inactive)	3.01 (inactive)	-1.91 (inactive)	-0.585	-0.0782	-0.427	0.411	-0.351	3.88 (inactive)	0.0278	15 (active)	0.971 (inactive)	-0.479 (inactive)	-0.21 (inactive)	2.81	0.709 (inactive)	0.551 (inactive)	2.06	1.86
C=CCN1C(=O)[C@@]2(O[C@@H](CCn3cc(CCO)nn3)[C@H]([Si](C)(C)c3ccc(OC)cc3)[C@H]2C)c2cc(NC(=O)c3ccc(OC)cc3)ccc21	0.315	-2.79 (inactive)	12.8 (active)	-2.29 (inactive)	0.441	0.0497	0.558	0.437	1.4	0.596 (inactive)	0.0789	12.1 (active)	2.03 (inactive)	1.1 (inactive)	0.742 (inactive)	0.157	-0.282 (inactive)	1.45 (inactive)	0.367	-0.0183
COCCOC(=O)N1C(=O)[C@@]2(c3cc(C#CCNC(N)=O)ccc31)[C@H](c1ccccc1OCCO)N1[C@H](c3ccccc3)[C@H](c3ccccc3)OC(=O)[C@H]1[C@@H]2C(=O)Nc1nc2ccccc2s1	0.141	-0.949 (inactive)	0.0653 (inactive)	0.178 (inactive)	0.789	0.061	0.196	0.287	0.312	2.56 (inactive)	0.0943	2.23 (inactive)	-0.226 (inactive)	0.653 (inactive)	-0.809 (inactive)	1.87	1.85 (inactive)	1.5 (inactive)	1.25	0.323
C=CCNC(=O)[C@H]1[C@@H]2C(=O)O[C@@H](c3ccccc3)[C@@H](c3ccccc3)N2[C@@H](c2ccccc2OCCO)[C@]12C(=O)N(C(=O)OCCOC)c1ccc(C#CCCO)cc12	0.641	-3.68 (inactive)	0.472 (inactive)	3.22 (inactive)	0.876	0.561	1.02	0.546	0.861	1.4 (inactive)	1.12	2.84 (inactive)	1.32 (inactive)	-0.383 (inactive)	0.875 (inactive)	0.0195	1.74 (inactive)	1.42 (inactive)	1.01	0.822
Cc1ccc(N2C(=O)c3ccccc3[C@](C)(C(=O)NCC(F)(F)F)[C@@H]2c2ccc(CO)cc2)nc1	-0.318	-1.01 (inactive)	0.234 (inactive)	-1.31 (inactive)	-0.763	-0.179	-1.08	-0.727	-1.46	1.49 (inactive)	-0.147	0.57 (inactive)	0.253 (inactive)	-0.317 (inactive)	0.127 (inactive)	0.654	-0.103 (inactive)	-1.56 (inactive)	1.22	0.708
COC(=O)C(CC#Cc1ccc2c(c1)[C@]1(C(=O)N2)[C@H](C(N)=O)[C@H]2C(=O)O[C@H](c3ccccc3)[C@H](c3ccccc3)N2[C@@H]1c1ccc(O)cc1)C(=O)OC	-0.156	-0.229 (inactive)	0.182 (inactive)	-0.909 (inactive)	-1.09	-0.504	-0.372	0.488	-0.295	1.66 (inactive)	-0.696	14.5 (active)	1.23 (inactive)	0.974 (inactive)	0.37 (inactive)	0.331	1.32 (inactive)	0.297 (inactive)	1.1	0.685
NCCCCCNC(=O)[C@H]1C[C@H]2C(=O)NCC(=O)N2[C@H]1c1ccc(O)cc1	0.518	-0.108 (inactive)	0.679 (inactive)	0.407 (inactive)	1.72	-0.0419	1.69	0.376	2	1.01 (inactive)	-0.147	0.365 (inactive)	0.113 (inactive)	-1.79 (inactive)	0.252 (inactive)	-0.565	0.653 (inactive)	-1.24 (inactive)	0.566	-0.0704
COC(=O)C(CC#Cc1ccc2c(c1)[C@]1(C(=O)N2)[C@H](C(=O)O)[C@H]2C(=O)O[C@H](c3ccccc3)[C@H](c3ccccc3)N2[C@@H]1c1ccc(OCCO)cc1)C(=O)OC	0.562	-2.27 (inactive)	-0.258 (inactive)	-1.32 (inactive)	1.25	0.0714	0.734	1.06	0.969	3.78 (inactive)	0.305	10 (active)	0.0825 (inactive)	0.646 (inactive)	-2.18 (inactive)	2.47	1.39 (inactive)	0.164 (inactive)	0.396	2.54
COC(=O)[C@@]1(CCC(=O)OC(C)(C)C)COC(c2ccc(OCCCO)cc2)=N1	-0.328	-0.243 (inactive)	0.694 (inactive)	-1.14 (inactive)	-1.44	-0.109	-1.3	-0.742	-1.03	1.06 (inactive)	0.0721	21 (active)	3.26 (inactive)	0.0081 (inactive)	0.613 (inactive)	0.21	-0.0972 (inactive)	0.562 (inactive)	-2.25	0.196
